Measured values published in PubChem BioAssay (EPA / NIEHS).
Active and inactive are the calls of the source. The calls were made as follows: active = hit-call score of the fitted dose curve at least 0.9, where 1 is the maximum; inactive = score below 0.9.

Each compound was assayed against Hypoxia-inducible factor 1-alpha (Homo sapiens) (UniProt Q16665) (assay: ATG_HIF1a_CIS: Attagene CIS-FACTORIAL HepG2 Assay for human Hypoxia Inducible Factor 1 (HIF1A) (AID 2282951)). Conditions: HepG2 Attagene cis-factorial HIF1a reporter transcription; actives raise or lower the signal.
Procedure, shortened: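 HepG2, transient cis-reporter library, 24 h dosing. RNA → RT (oligo dT) → PCR → 6-FAM primer extension → HpaI → CE. Bidirectional curve fit vs DMSO.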

Hypoxia-inducible factor 1-alpha (Homo sapiens), sequence (Q16665 whole entry, looked up): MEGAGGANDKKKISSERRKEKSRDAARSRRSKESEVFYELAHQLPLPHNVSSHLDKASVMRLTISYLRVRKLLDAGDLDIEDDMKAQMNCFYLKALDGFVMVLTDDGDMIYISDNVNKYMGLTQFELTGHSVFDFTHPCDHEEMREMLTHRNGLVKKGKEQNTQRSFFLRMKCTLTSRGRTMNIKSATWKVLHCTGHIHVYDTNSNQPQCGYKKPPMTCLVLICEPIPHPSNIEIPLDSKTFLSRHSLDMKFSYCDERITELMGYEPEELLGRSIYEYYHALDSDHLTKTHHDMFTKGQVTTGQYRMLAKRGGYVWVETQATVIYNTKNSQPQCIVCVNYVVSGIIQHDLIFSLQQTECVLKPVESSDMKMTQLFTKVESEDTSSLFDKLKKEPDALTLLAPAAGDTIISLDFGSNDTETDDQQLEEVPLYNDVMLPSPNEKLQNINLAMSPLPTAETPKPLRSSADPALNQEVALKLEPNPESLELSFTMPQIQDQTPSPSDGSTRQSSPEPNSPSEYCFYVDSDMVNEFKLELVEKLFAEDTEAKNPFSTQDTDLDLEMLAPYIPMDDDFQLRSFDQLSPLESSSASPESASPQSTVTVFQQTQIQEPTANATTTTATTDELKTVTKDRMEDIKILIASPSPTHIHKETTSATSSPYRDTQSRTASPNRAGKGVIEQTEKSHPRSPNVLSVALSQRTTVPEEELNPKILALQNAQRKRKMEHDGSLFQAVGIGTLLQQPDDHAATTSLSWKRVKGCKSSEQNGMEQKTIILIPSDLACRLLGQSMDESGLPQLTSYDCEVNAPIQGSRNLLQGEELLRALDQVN

Compound | outcome | AC50
CCCCNC(=O)NS(=O)(=O)c1ccc(N)cc1 | inactive | –
CCOC(=O)c1ccccc1OC | inactive | –
CCCCCCCCCCN | inactive | –
CC(C)(CO)[N+](=O)[O-] | inactive | –
CC1(C)C(=O)N(Br)C(=O)N1Cl | inactive | –
COc1ccc(O)cc1 | inactive | –
CC(=O)Nc1ccc(CC(=O)O)cc1 | inactive | –
CC(C)C1CCC(O)CC1 (stereo not given) | inactive | –
C=C(C)C(=O)O | inactive | –
CCCCCNCCCCC | inactive | –
COc1cc(C=O)ccc1OC(=O)C(C)C | inactive | –
O=C[C@H](O)[C@H](O)[C@H](O)CO | inactive | –
CCCCOCCOCCOCCOCCO | inactive | –
C=C[Si](OCC)(OCC)OCC | inactive | –
CCCCCCOC(=O)CCCCC | inactive | –
COC(C)CCO (stereo not given) | inactive | –
OCCOc1cccc(OCCO)c1 | inactive | –
C=C(C)[C@@H]1CC[C@@H](C)C[C@@H]1O | inactive | –
CCCCCCCCCCCCN(CCCCCCCCCCCC)CCCCCCCCCCCC | inactive | –

Compound | outcome | AC50
Cc1ccc(C(C)C)cc1O | inactive | –
CC(=O)[O][Al][O]C(C)=O | inactive | –
CCCCCCCCCCCCCCCC(=O)O | inactive | –
CC(=O)c1c(C)cc(C(C)(C)C)cc1C | inactive | –
CCCCCCCCCCCCCCCC(=O)OC[C@H](O)[C@H]1OC(=O)C(O)=C1O | – | 131 µM (active)
C=C(C)C(=O)O[C@H]1C[C@@H]2CC[C@@]1(C)C2(C)C | – | 73.3 µM (active)
CCCCCOC(=O)CCC | inactive | –
Nc1nc2ccc([N+](=O)[O-])cc2s1 | inactive | –
CCCCCCCCCCCCCOS(=O)(=O)O | inactive | –
CCCCN | inactive | –
CC(C)=CCO | inactive | –
NCCCCCCN | inactive | –
C=C(C)C(=O)Nc1ccc(Cl)c(Cl)c1 | inactive | –
O=S(=O)(O)NC1CCCCC1 | inactive | –
CC(C)C(C)(C)C(C)(C)C(C)(C)S | inactive | –
C=C(C)C1CCC(C)CC1O (stereo not given) | inactive | –
CC(C)[C@@H]1CC[C@@H](C)CC1=O | – | 38.4 µM (active)
CCCCCC(CO)CCC (stereo not given) | inactive | –
O=c1[nH]c(=O)n([C@H]2CCCO2)cc1F | inactive | –

Each compound was assayed against Hepatocyte nuclear factor 6 (Homo sapiens) (UniProt Q9UBC0) (assay: ATG_HNF6_CIS: Attagene CIS-FACTORIAL HepG2 Assay for human Hepatocyte Nuclear Factor 6 (HNF6) (AID 2282952)). Conditions: HepG2 Attagene cis-factorial HNF6 reporter transcription; actives raise or lower the signal.
Procedure, shortened: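 Readout: fluorescent reporter-transcript fragments resolved by capillary electrophoresis after RT-PCR, reflecting endogenous factor activity in transfected HepG2. Exposure 24 h. Gain or loss of signal fitted bidirectionally against DMSO.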

Hepatocyte nuclear factor 6 (Homo sapiens), sequence (Q9UBC0 whole entry, looked up, the tested form may be a part): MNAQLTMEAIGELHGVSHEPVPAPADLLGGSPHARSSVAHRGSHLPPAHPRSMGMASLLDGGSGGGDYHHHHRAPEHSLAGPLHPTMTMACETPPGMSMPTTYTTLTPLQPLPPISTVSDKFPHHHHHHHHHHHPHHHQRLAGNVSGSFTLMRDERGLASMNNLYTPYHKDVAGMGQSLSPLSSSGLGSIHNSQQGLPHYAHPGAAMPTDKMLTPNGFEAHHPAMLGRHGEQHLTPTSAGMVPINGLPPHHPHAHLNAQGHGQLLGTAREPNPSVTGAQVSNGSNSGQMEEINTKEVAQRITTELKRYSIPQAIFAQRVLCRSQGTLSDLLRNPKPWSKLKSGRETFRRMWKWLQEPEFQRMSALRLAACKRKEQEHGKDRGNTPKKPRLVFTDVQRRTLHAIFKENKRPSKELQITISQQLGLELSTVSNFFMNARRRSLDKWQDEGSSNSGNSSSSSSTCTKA

Compound | outcome
CCCCNC(=O)NS(=O)(=O)c1ccc(N)cc1 | inactive
CCOC(=O)c1ccccc1OC | inactive
CCCCCCCCCCN | inactive
CC(C)(CO)[N+](=O)[O-] | inactive
CC1(C)C(=O)N(Br)C(=O)N1Cl | inactive
COc1ccc(O)cc1 | inactive
CC(=O)Nc1ccc(CC(=O)O)cc1 | inactive
CC(C)C1CCC(O)CC1 (stereo not given) | inactive
C=C(C)C(=O)O | inactive
CCCCCNCCCCC | inactive
COc1cc(C=O)ccc1OC(=O)C(C)C | inactive
O=C[C@H](O)[C@H](O)[C@H](O)CO | inactive
CCCCOCCOCCOCCOCCO | inactive
C=C[Si](OCC)(OCC)OCC | inactive
CCCCCCOC(=O)CCCCC | inactive
COC(C)CCO (stereo not given) | inactive
OCCOc1cccc(OCCO)c1 | inactive
C=C(C)[C@@H]1CC[C@@H](C)C[C@@H]1O | inactive
CCCCCCCCCCCCN(CCCCCCCCCCCC)CCCCCCCCCCCC | inactive

Compound | outcome
Cc1ccc(C(C)C)cc1O | inactive
CC(=O)[O][Al][O]C(C)=O | inactive
CCCCCCCCCCCCCCCC(=O)O | inactive
CC(=O)c1c(C)cc(C(C)(C)C)cc1C | inactive
CCCCCCCCCCCCCCCC(=O)OC[C@H](O)[C@H]1OC(=O)C(O)=C1O | inactive
C=C(C)C(=O)O[C@H]1C[C@@H]2CC[C@@]1(C)C2(C)C | inactive
CCCCCOC(=O)CCC | inactive
Nc1nc2ccc([N+](=O)[O-])cc2s1 | inactive
CCCCCCCCCCCCCOS(=O)(=O)O | inactive
CCCCN | inactive
CC(C)=CCO | inactive
NCCCCCCN | inactive
C=C(C)C(=O)Nc1ccc(Cl)c(Cl)c1 | inactive
O=S(=O)(O)NC1CCCCC1 | inactive
CC(C)C(C)(C)C(C)(C)C(C)(C)S | inactive
C=C(C)C1CCC(C)CC1O (stereo not given) | inactive
CC(C)[C@@H]1CC[C@@H](C)CC1=O | inactive
CCCCCC(CO)CCC (stereo not given) | inactive
O=c1[nH]c(=O)n([C@H]2CCCO2)cc1F | inactive

What follows are compounds tested against Heat shock factor protein 1 (Homo sapiens) (UniProt Q00613) (assay: ATG_HSE_CIS: Attagene CIS-FACTORIAL HepG2 Assay for human Heat Shock Transcription Factor 1 (HSE) (AID 2282953)). Conditions: HepG2 HSE cis-reporter, Attagene RNA transcription; actives raise or lower the signal.
Procedure, shortened: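 Cells were transfected with cis-element-driven reporter constructs, dosed for 24 h, then total RNA was reverse-transcribed and reporter cDNA amplified, FAM-labelled and digested with HpaI. Fragments were resolved by capillary electrophoresis; gain or loss was fitted against DMSO.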

Heat shock factor protein 1 (Homo sapiens), sequence (Q00613 whole entry, looked up, the tested form may be a part): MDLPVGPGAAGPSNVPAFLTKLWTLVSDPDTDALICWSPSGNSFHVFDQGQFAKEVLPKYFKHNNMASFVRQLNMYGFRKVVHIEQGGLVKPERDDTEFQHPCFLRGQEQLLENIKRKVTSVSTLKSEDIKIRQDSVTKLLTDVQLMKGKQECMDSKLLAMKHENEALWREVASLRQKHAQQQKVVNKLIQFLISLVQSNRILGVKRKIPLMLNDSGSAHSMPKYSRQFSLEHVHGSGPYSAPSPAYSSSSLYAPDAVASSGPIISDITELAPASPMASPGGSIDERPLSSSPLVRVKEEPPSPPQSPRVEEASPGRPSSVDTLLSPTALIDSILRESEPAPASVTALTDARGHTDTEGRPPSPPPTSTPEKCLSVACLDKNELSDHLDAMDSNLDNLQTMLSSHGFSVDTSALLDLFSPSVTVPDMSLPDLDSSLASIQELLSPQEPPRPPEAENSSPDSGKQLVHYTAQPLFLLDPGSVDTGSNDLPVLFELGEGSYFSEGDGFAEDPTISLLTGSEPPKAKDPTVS

Compound | outcome | AC50
CCCCNC(=O)NS(=O)(=O)c1ccc(N)cc1 | inactive | –
CCOC(=O)c1ccccc1OC | inactive | –
CCCCCCCCCCN | inactive | –
CC(C)(CO)[N+](=O)[O-] | inactive | –
CC1(C)C(=O)N(Br)C(=O)N1Cl | inactive | –
COc1ccc(O)cc1 | inactive | –
CC(=O)Nc1ccc(CC(=O)O)cc1 | inactive | –
CC(C)C1CCC(O)CC1 (stereo not given) | inactive | –
C=C(C)C(=O)O | inactive | –
CCCCCNCCCCC | inactive | –
COc1cc(C=O)ccc1OC(=O)C(C)C | inactive | –
CCCCOCCOCCOCCOCCO | inactive | –
C=C[Si](OCC)(OCC)OCC | inactive | –
CCCCCCOC(=O)CCCCC | inactive | –
COC(C)CCO (stereo not given) | inactive | –
C=C(C)[C@@H]1CC[C@@H](C)C[C@@H]1O | inactive | –
CCCCCCCCCCCCN(CCCCCCCCCCCC)CCCCCCCCCCCC | inactive | –

Compound | outcome | AC50
Cc1ccc(C(C)C)cc1O | inactive | –
CCCCCCCCCCCCCCCC(=O)O | inactive | –
CC(=O)c1c(C)cc(C(C)(C)C)cc1C | inactive | –
CCCCCCCCCCCCCCCC(=O)OC[C@H](O)[C@H]1OC(=O)C(O)=C1O | – | 24.1 µM (active)
C=C(C)C(=O)O[C@H]1C[C@@H]2CC[C@@]1(C)C2(C)C | inactive | –
CCCCCOC(=O)CCC | inactive | –
Nc1nc2ccc([N+](=O)[O-])cc2s1 | inactive | –
CCCCCCCCCCCCCOS(=O)(=O)O | inactive | –
CC(C)=CCO | inactive | –
NCCCCCCN | inactive | –
C=C(C)C(=O)Nc1ccc(Cl)c(Cl)c1 | inactive | –
O=S(=O)(O)NC1CCCCC1 | inactive | –
CC(C)C(C)(C)C(C)(C)C(C)(C)S | inactive | –
C=C(C)C1CCC(C)CC1O (stereo not given) | inactive | –
CC(C)[C@@H]1CC[C@@H](C)CC1=O | inactive | –
CCCCCC(CO)CCC (stereo not given) | inactive | –
O=c1[nH]c(=O)n([C@H]2CCCO2)cc1F | inactive | –
